PubChem BioAssay (NCI)
About 79,000 compounds went through this panel and 15% of them were active in at least one assay; those are over-represented in the sample as a whole. Active and inactive are the calls of the source. Cut-off read from the data, not from the text of the source: active = growth inhibition above about 70%; inactive = the rest.

Key:
[1] = NCI Yeast Anticancer Drug Screen. Data for the sgs1 strain (AID 173);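 note: 0% = growth of vehicle-only control cultures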; conditions: S. cerevisiae sgs1 mutant, active compounds read high
In short: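 Inhibition of yeast growth served as the measure. The mutant strain was treated with each compound, and growth was normalised to cultures receiving vehicle alone.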

[2] = NCI Yeast Anticancer Drug Screen. Data for the rad18 strain (AID 177); conditions: S. cerevisiae rad18 mutant growth inhibition, active compounds read high
In short: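 Inhibition values reflect reduced yeast growth compared with vehicle-treated controls, using a strain engineered with a DNA damage repair defect.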

[3] = NCI Yeast Anticancer Drug Screen. Data for the rad52 strain (AID 147);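 note: 0% = growth of vehicle-treated control cultures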; conditions: S. cerevisiae rad52 mutant growth inhibition, active compounds read high
In short: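 Genetically altered yeast (DNA damage repair defect) treated with compound; inhibition calculated relative to vehicle.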

[4] = NCI Yeast Anticancer Drug Screen. Data for the rad50 strain (AID 155);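 note: 0% = growth of vehicle-only cultures of the same strain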; conditions: S. cerevisiae rad50 strain growth inhibition, active compounds read high
In short: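 Yeast carrying a defined DNA repair defect were exposed to test compounds, and growth was compared with vehicle-treated controls to give percent inhibition.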

[5] = NCI Yeast Anticancer Drug Screen. Data for the mec2-1 strain (AID 157); conditions: S. cerevisiae mec2-1 strain, active compounds read high
In short: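 Cells of the genetically defined mec2-1 yeast strain are incubated with test compound. Inhibition of growth is calculated against vehicle-treated controls.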

[6] = NCI Yeast Anticancer Drug Screen. Data for the rad14 strain (AID 159);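 note: 0% = growth of vehicle-treated control cultures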; conditions: S. cerevisiae rad14 strain growth inhibition, active compounds read high
In short: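 Yeast cells carrying a defined DNA-repair defect were exposed to compounds, and growth inhibition was calculated relative to vehicle-treated control cultures.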

[7] = NCI Yeast Anticancer Drug Screen. Data for the sgs1 mgt1 strain (AID 161);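 note: 0% = growth of cultures given vehicle only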; conditions: S. cerevisiae sgs1 mgt1 strain, active compounds read high
In short: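 Genetically altered yeast, compound exposure, growth inhibition relative to vehicle.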

[8] = NCI Yeast Anticancer Drug Screen. Data for the CLN2oe strain (AID 163);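 note: 0% = growth of vehicle-only control cultures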; conditions: S. cerevisiae CLN2oe strain, active compounds read high
In short: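 Strain altered in cell-cycle control, incubated with compound; growth compared to solvent-treated controls.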

[9] = NCI Yeast Anticancer Drug Screen. Data for the cln2 rad14 strain (AID 165);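 note: 0% = growth equal to vehicle treated cultures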; conditions: S. cerevisiae cln2 rad14 strain, active compounds read high
In short: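 The screen exposed genetically defined yeast (cln2 rad14) to test compounds and scored growth inhibition relative to vehicle-treated controls.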

[10] = NCI Yeast Anticancer Drug Screen. Data for the bub3 strain (AID 167); conditions: S. cerevisiae bub3 mutant strain, active compounds read high
In short: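 Compounds were applied to a genetically altered yeast strain carrying a cell-cycle control defect. Growth inhibition was scored against vehicle-treated controls.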

[11] = NCI Yeast Anticancer Drug Screen. Data for the wt2 strain (AID 169);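 note: 0% = growth of vehicle-treated yeast cultures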; conditions: S. cerevisiae wt2 strain growth inhibition, active compounds read high
In short: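 Steps: yeast strain treated with compound; growth recorded; inhibition calculated relative to cultures given vehicle alone.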

[12] = NCI Yeast Anticancer Drug Screen. Data for the mlh1 strain (AID 171);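 note: 0% = growth of vehicle-treated control cultures of the same strain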; conditions: S. cerevisiae mlh1 strain growth inhibition, active compounds read high
In short: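 Yeast screen: mutant strain plus compound, growth scored against vehicle control wells.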

[13] = NCI Yeast Anticancer Drug Screen. Data for the mlh1 rad18 strain (AID 175); conditions: S. cerevisiae mlh1 rad18 strain growth inhibition, active compounds read high
In short: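 Compound-treated yeast growth, normalised to vehicle controls. Strain bears defined DNA repair mutations.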

[14] = NCI Yeast Anticancer Drug Screen. Data for the wt1 strain (AID 149);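 note: 0% = growth of vehicle-treated wt1 cultures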; conditions: S. cerevisiae wt1 strain (SPY 50644) growth inhibition, active compounds read high
In short: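 Yeast wt1 strain exposed to compounds; growth inhibition measured relative to vehicle-treated controls.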

[15] = NCI Yeast Anticancer Drug Screen. Data for the rad50EPP+ strain (AID 151);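 note: 0% = growth of vehicle-treated control cultures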; conditions: S. cerevisiae rad50 mutant strain, active compounds read high
In short: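 Strain rad50EPP+; compound exposure; % growth inhibition vs vehicle.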

[16] = NCI Yeast Anticancer Drug Screen. Data for the mgt1 strain (AID 153); conditions: S. cerevisiae mgt1 mutant growth inhibition, active compounds read high
In short: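 Read-out: yeast growth inhibition vs vehicle control. Strain mgt1, drawn from a panel altered in DNA damage repair or cell cycle control.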

[17] = at 5.0 µM (retest, dose inferred, filed as 0.5)
[18] = at 50.0 µM (retest, dose inferred, filed as 5.0)

Measured: growth inhibition

O=[N+]([O-])c1cccc2nc3ccccc3c(NCCc3cccc[n+]3[O-])c12
active: [1]; at 33.0 µM 93% | [1]; at 100.0 µM 96% | [2]; at 1.2 µM 92% | [2]; at 3.7 µM 94% | [2]; at 11.0 µM 94% | [2]; at 33.0 µM 96% | [2]; at 100.0 µM 96%

Cc1cc(OCc2ccccc2)ccc1[N+](=O)[O-]
inactive: [3]; at 1.2 µM 20% | [3]; at 3.7 µM 22% | [3]; at 11.0 µM 21% | [3]; at 33.0 µM 44% | [3]; at 100.0 µM 69% | [4]; at 1.2 µM 11% | [4]; at 3.7 µM 34% | [4]; [17] 50% | [4]; at 11.0 µM 29% | [4]; at 33.0 µM 31% | [4]; at 50.0 µM 37.2% | [4]; at 100.0 µM 50% | [5]; at 1.2 µM 2% | [5]; at 3.7 µM 15% | [5]; [17] 51% | [5]; at 11.0 µM 10% | [5]; at 33.0 µM 22% | [5]; at 50.0 µM 26.9% | [6]; at 1.2 µM -15% | [6]; at 3.7 µM 1% | [6]; at 11.0 µM 11% | [6]; at 33.0 µM 39% | [6]; at 100.0 µM 63% | [7]; [17] -5% | [8]; at 1.2 µM 9% | [8]; at 3.7 µM 23% | [8]; at 11.0 µM 11% | [8]; at 33.0 µM 32% | [9]; [17] 40% | [9]; at 50.0 µM 44.1% | [10]; at 1.2 µM -16% | [10]; at 3.7 µM -11% | [10]; [17] 33% | [10]; at 11.0 µM -5% | [10]; at 33.0 µM 12% | [10]; at 50.0 µM 55.6% | [10]; at 100.0 µM 51% | [11]; at 1.2 µM -11% | [11]; at 3.7 µM -11% | [11]; at 11.0 µM -7% | [11]; at 33.0 µM 9% | [11]; at 100.0 µM 47% | [12]; at 1.2 µM 21% | [12]; at 3.7 µM 15% | [12]; at 11.0 µM 3% | [12]; at 33.0 µM 16% | [1]; at 1.2 µM 11% | [1]; at 3.7 µM 16% | [1]; at 11.0 µM 6% | [1]; at 33.0 µM 38% | [13]; [17] 42% | [13]; at 50.0 µM 18.1% | [2]; at 1.2 µM -15% | [2]; at 3.7 µM -14% | [2]; at 11.0 µM -14% | [2]; at 33.0 µM 22% | [2]; at 100.0 µM 66%
active: [4]; [18] 85% | [5]; [18] 85% | [5]; at 100.0 µM 78% | [7]; [18] 88% | [7]; at 50.0 µM 74.6% | [8]; at 100.0 µM 71% | [9]; [18] 93% | [10]; [18] 95% | [12]; at 100.0 µM 82% | [1]; at 100.0 µM 88% | [13]; [18] 84%

O=C(/C=N/O)Nc1cc(Cl)c(Cl)cc1Cl
active: [15]; at 100.0 µM 83% | [16]; at 100.0 µM 92% | [4]; [18] 98% | [4]; at 50.0 µM 79.2% | [5]; [18] 98% | [6]; at 100.0 µM 75% | [7]; [18] 84% | [9]; [18] 77% | [10]; [18] 89% | [12]; at 100.0 µM 79% | [13]; [18] 99% | [2]; at 100.0 µM 78%
inactive: [14]; at 1.2 µM -37% | [14]; at 3.7 µM -35% | [14]; at 11.0 µM -36% | [14]; at 33.0 µM -12% | [14]; at 100.0 µM 3% | [15]; at 1.2 µM -17% | [15]; at 3.7 µM 3% | [15]; at 11.0 µM 6% | [15]; at 33.0 µM 51% | [16]; at 1.2 µM -8% | [16]; at 3.7 µM -9% | [16]; at 11.0 µM 34% | [16]; at 33.0 µM 60% | [4]; at 1.2 µM -35% | [4]; at 3.7 µM -21% | [4]; [17] 45% | [4]; at 11.0 µM -33% | [4]; at 33.0 µM 10% | [4]; at 100.0 µM 63% | [5]; at 1.2 µM -34% | [5]; at 3.7 µM -22% | [5]; [17] 55% | [5]; at 11.0 µM -26% | [5]; at 33.0 µM -3% | [5]; at 50.0 µM 65% | [5]; at 100.0 µM 43% | [6]; at 1.2 µM -39% | [6]; at 3.7 µM -31% | [6]; at 11.0 µM -32% | [6]; at 33.0 µM 23% | [7]; [17] -12% | [8]; at 1.2 µM 6% | [8]; at 3.7 µM 18% | [8]; at 11.0 µM 1% | [8]; at 33.0 µM 18% | [8]; at 100.0 µM 63% | [9]; [17] 67% | [10]; at 1.2 µM -32% | [10]; at 3.7 µM -27% | [10]; [17] 17% | [10]; at 11.0 µM -21% | [10]; at 33.0 µM 8% | [10]; at 100.0 µM 57% | [11]; at 1.2 µM -56% | [11]; at 3.7 µM -58% | [11]; at 11.0 µM -38% | [11]; at 33.0 µM -1% | [11]; at 100.0 µM 37% | [12]; at 1.2 µM -34% | [12]; at 3.7 µM -26% | [12]; at 11.0 µM -9% | [12]; at 33.0 µM 37% | [1]; at 1.2 µM -55% | [1]; at 3.7 µM -31% | [1]; at 11.0 µM -36% | [1]; at 33.0 µM 28% | [1]; at 100.0 µM 67% | [13]; [17] 36% | [13]; at 50.0 µM 47.2% | [2]; at 1.2 µM -28% | [2]; at 3.7 µM -18% | [2]; at 11.0 µM -12% | [2]; at 33.0 µM 36%
